Laboratory results as given in PubChem BioAssay.
The source made the active and inactive calls.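 How the source made its calls, unless noted: active means compounds lowering colon cancer cell viability after pretreatment blocking the GSK3B kinase; inactive means the rest.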

What was measured:
[1] = stimulators of nuclear beta-catenin in C2C12, primary screen, imaging, WNT3A-conditioned medium, mouse C2C12, NPC library (AID 1117326; in the data active means nuclear beta-catenin stimulation mostly above about 4.2%, no sharp cut-off; inactive means mostly below about 10%; further: reference of the scale not given here); conditions: stronger effect = higher value
[2] = stimulators of insulin release from INS-1E, primary screen, cell-based, 5 mM glucose, NPC library (AID 1117329;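 active means compound raises insulin release from rat beta cells at 5 mM glucose, no numeric limit stated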; further: reference of the scale not given here); conditions: rat INS-1E insulin secretion, at 10 µM, stronger effect = higher value
[3] = growth inhibition of GSK3B-pretreated HCT116 cells – cell-based, CellTiter-Glo, 0.2 to 20 µM (AID 1117336); conditions: HCT116 viability after GSK3B inhibitor, at 20 µM, stronger effect = higher value
[4] = inhibition of endothelial tube formation, primary screen, imaging, VEGF stimulated, CD31 staining, tube area, NPC library (AID 1117340;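 active means compound that reduces growth-factor-driven endothelial tube area in a mixed cell culture, no cutoff stated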); conditions: VEGF-stimulated ADSC/ECFC co-culture, at 10 µM, stronger effect = higher value
[5] = glucagon-like peptide 1 release enhancers, primary assay, NCI-H716 cell line, NPC library (AID 1117341;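 active means compound raises GLP1 secretion from the human gut endocrine cells, with no numeric limit stated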; further: reference of the scale not given here); conditions: NCI-H716 cells, at 10 µM, stronger effect = higher value
[6] = HCT116 colon cancer cell growth inhibition, primary screen, CellTiter-Glo luminescence, NPC library (AID 1117342;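 active means compounds that lower survival of HCT116 colon cancer cells in the luminescence readout, no numeric limit stated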); conditions: at 20 µM (top of the series)
[7] = CellTiter-Glo luminescent readout of SW480 viability loss, NPC library primary (AID 1117343;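 active means compounds that lower viability of the colon cancer cells in the luminescence readout, with no numeric limit stated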); conditions: CellTiter-Glo luminescence; at 20 µM (top of the series)
[8] = decreased DLD-1 cellular survival, CellTiter-Glo luminescent readout, NPC compound collection, primary HTS (AID 1117346;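 active means compounds that lower survival of DLD-1 colon cancer cells in the luminescence readout, no cutoff given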); conditions: DLD-1 viability, CellTiter-Glo luminescence; at 20 µM (top of the series)

SMILES | nuclear beta-catenin stimulation ([1]; at 10 µM) | nuclear beta-catenin stimulation ([1]; stimulation, at 2 µM) | insulin secretion stimulation [2] | viability decrease [3] | tube area decrease [4] | GLP1 secretion stimulation [5] | inhibition of viability [6] | viability decrease (inhibition) [7] | viability decrease (inhibition) [8]
CCOC(=O)C(=O)c1csc(NC=O)n1 | -0.7% (inactive) | -0.8% | 2.4% (inactive) | -15.5% (inactive) | -9.4% (inactive) | -2% (inactive) | 1.1% (inactive) | -10.2% (inactive) | 7.8% (inactive)
c1ccc(OCc2ccc(CCCN3CCOCC3)cc2)cc1 | -1% (inactive) | 0.3% | 4.5% (inactive) | 32.1% (inactive) | 14% (inactive) | -0.1% (inactive) | 54.5% (active) | 34.7% (active) | 19.4% (inactive)
Oc1ccc(CCNCCCCCCNCCc2ccccc2)cc1O | 5% (inactive) | 0.9% | 27.8% (active) | 83.3% (active) | 31.4% (inactive) | 0.6% (inactive) | 83.5% (active) | 99.5% (active) | 101% (active)
NC(CSCC(=O)O)C(=O)O (configuration not stated) | 0.1% (inactive) | 1.5% | -0.7% (inactive) | -2.5% (inactive) | 18.6% (inactive) | -2.3% (inactive) | 0.7% (inactive) | 0.9% (inactive) | -5.3% (inactive)
N#C[C@H]1C[C@H]2C[C@@H]2N1C(=O)[C@@H](N)C12CC3CC(CC(O)(C3)C1)C2 | 0.4% (inactive) | 1.1% | -2% (inactive) | -4.75% (inactive) | 2.7% (inactive) | 1.4% (inactive) | -5.3% (inactive) | 9.8% (inactive) | 6.25% (inactive)
NC(Cc1ccc([N+](=O)[O-])cc1)C(=O)O (configuration not stated) | -0.2% (inactive) | 0% | -0.8% (inactive) | -7.7% (inactive) | -16.5% (inactive) | -0.7% (inactive) | -2.8% (inactive) | -1.7% (inactive) | -20.4% (inactive)
CN[C@H](CC(C)C)C(=O)N[C@H]1C(=O)N[C@@H](CC(N)=O)C(=O)N[C@H]2C(=O)N[C@H]3C(=O)N[C@H](C(=O)N[C@H](C(=O)O)c4cc(O)cc(O)c4-c4cc3ccc4O)[C@H](O)c3ccc(c(Cl)c3)Oc3cc2cc(c3O[C@@H]2OC(CO)[C@@H](O)[C@H](O)[C@@H]2O[C@H]2C[C@](C)(N)[C@H](O)[C@H](C)O2)Oc2ccc(cc2Cl)[C@H]1O (some centres not stated) | -0.7% (inactive) | 2.4% | -0.1% (inactive) | -6.3% (inactive) | 7.3% (inactive) | -0.9% (inactive) | -1.3% (inactive) | 5% (inactive) | -10% (inactive)
O=C1NC2CCCCN2C12CCN(CCCN1c3ccccc3CCc3ccc(Cl)cc31)CC2 (configuration not stated) | 13.1% (inactive) | 0.1% | 3.85% (inactive) | 108% (active) | 89.4% (active) | 13.3% (inactive) | 112% (active) | 128% (active) | 101% (active)
CC(=O)SC[C@@H](Cc1ccccc1)C(=O)NCC(=O)OCc1ccccc1 | -0.9% (inactive) | 0.5% | -1.4% (inactive) | -9.8% (inactive) | 18.9% (inactive) | -4.5% (inactive) | -2% (inactive) | -6.1% (active) | -5.9% (inactive)
CCCCC(CC)COC(=O)c1ccc(N(C)C)cc1 (configuration not stated) | 0.3% (inactive) | 0.5% | -2.6% (inactive) | 34.1% (inactive) | 0.5% (inactive) | -2.3% (inactive) | 18% (inactive) | 32.1% (inactive) | 48.1% (inactive)
CC1CCCCN1CCCOC(=O)c1ccc(OC2CCCCC2)cc1 (configuration not stated) | 14.4% (inactive) | 4.4% | 12.4% (inactive) | 21.7% (inactive) | -14.7% (inactive) | 5.9% (inactive) | 83.6% (active) | 111% (active) | 94.7% (active)
CCO[C@@H]1O[C@H](C(COCc2ccccc2)OCc2ccccc2)[C@H](OCc2ccccc2)[C@H]1O (some centres not stated) | -1.3% (inactive) | -1.2% | 2.2% (inactive) | 15.1% (inactive) | 28.6% (inactive) | 6.9% (inactive) | 81.6% (active) | 63.5% (active) | 44.6% (active)
C/C(=C1\CCOC(=O)S1)N(C=O)Cc1cnc(C)nc1N | -0.3% (inactive) | 0.1% | 4.7% (inactive) | -6.1% (inactive) | -16.6% (inactive) | 8.1% (inactive) | 19.8% (inactive) | 3.7% (inactive) | 1.5% (inactive)
N#C/C(=C1\SCC(c2ccccc2Cl)S1)n1ccnc1 (configuration not stated) | 2% (inactive) | 2.6% | -2.4% (inactive) | 13.1% (inactive) | 21.9% (inactive) | 0.1% (inactive) | 21.7% (inactive) | 85.4% (active) | 35.2% (inactive)
Cc1cc(=O)oc2cc(O[C@@H]3SC[C@@H](O)[C@H](O)[C@H]3O)ccc12 | -0.2% (inactive) | -1.9% | 1.1% (inactive) | -1.3% (inactive) | 13.6% (inactive) | 3.6% (inactive) | -1.1% (inactive) | -15.9% (inactive) | 15.4% (inactive)
COC(=O)[C@H]1[C@H]2C[C@@H]3c4[nH]c5cc(OC)ccc5c4CCN3C[C@H]2C[C@@H](OC(=O)/C=C/c2ccc(O)c(OC)c2)[C@@H]1OC | 74.6% (active) | 3.6% | 0.4% (inactive) | 91.8% (active) | 21% (inactive) | 0.1% (inactive) | 85% (active) | 142% (active) | 102% (active)
CCOC(=O)c1cccnc1 | 0.1% (inactive) | 0.3% | -2.3% (inactive) | -2.55% (inactive) | -7.8% (inactive) | 1.1% (inactive) | -17.8% (inactive) | 58.1% (active) | -9.05% (inactive)
CC(=O)Oc1ccc(C2(c3ccc(OC(C)=O)cc3)C(=O)Nc3ccccc32)cc1 | 1.7% (inactive) | 0.9% | -2.1% (inactive) | 32.6% (inactive) | 51.8% (active) | 4% (inactive) | 39% (inactive) | 15.8% (inactive) | 49.1% (inactive)
CCN(CC)CCSC(=O)C(c1ccccc1)c1ccccc1 | 7.2% (inactive) | 2.8% | 15.8% (inactive) | 6.7% (inactive) | 3.2% (inactive) | 9.6% (inactive) | 1% (inactive) | 5.1% (inactive) | 1.5% (inactive)
CCCC(=O)O[C@]1(C(=O)COC(=O)CC)CC[C@H]2[C@@H]3CCC4=CC(=O)CC[C@]4(C)[C@H]3[C@@H](O)C[C@@]21C | -0.4% (inactive) | -2.3% | 0.8% (inactive) | -8.8% (inactive) | -9% (inactive) | 1.9% (inactive) | 6.6% (inactive) | -5.5% (inactive) | -2% (inactive)
CC1(C)CO[C@@H](CC(=O)O)CN1 | -0.7% (inactive) | 0.1% | 0.5% (inactive) | -0.8% (inactive) | -11.6% (inactive) | -0.1% (inactive) | 7.17% (inactive) | -7% (inactive) | -1% (inactive)
Cc1ccc(C(C)C)c(O)c1 | 0.6% (inactive) | 0.8% | -3.2% (inactive) | -0.65% (inactive) | 15.5% (inactive) | -0.9% (inactive) | -2.9% (inactive) | 74.8% (active) | 1.9% (inactive)
O=C(O)c1cc(O)c2c(c1)[O][Bi][O]2 | -2.2% (inactive) | 1% | -0.6% (inactive) | -0.3% (inactive) | 11.1% (inactive) | -0.5% (inactive) | 4.4% (inactive) | 26.3% (inactive) | 0.3% (inactive)
CC(CC(C#N)(c1ccccc1)C(C)C)N(C)C (configuration not stated) | 2.7% (inactive) | 0.9% | 3.4% (inactive) | -53.4% (inactive) | 1.3% (inactive) | 0.5% (inactive) | -4.77% (inactive) | 14.5% (inactive) | -20% (inactive)
NNC(=O)CP(=O)(c1ccccc1)c1ccccc1 | 1.5% (inactive) | 0.6% | -2% (inactive) | -2.45% (inactive) | 34.3% (inactive) | 1.1% (inactive) | -12.6% (inactive) | 10% (inactive) | 7.2% (inactive)
O=C(O)C1CSC(C(=O)O)N1 (configuration not stated) | 0.7% (inactive) | 1.2% | -0.4% (inactive) | -6.8% (inactive) | -2.5% (inactive) | -3.3% (inactive) | 2.5% (inactive) | 4% (inactive) | -8.7% (inactive)
COC(=O)c1cc(S(N)(=O)=O)ccc1OC | 0.9% (inactive) | 1.4% | -0.15% (inactive) | -6.1% (inactive) | 1.6% (inactive) | 0.1% (inactive) | -5.9% (inactive) | -8.9% (inactive) | -2.9% (inactive)
O=C(NN1CCCC1)NS(=O)(=O)c1ccc(Cl)cc1 | -0.5% (inactive) | -0.1% | 33.9% (active) | -3.1% (inactive) | 7% (inactive) | -1.1% (inactive) | 14.2% (inactive) | 0% (inactive) | -2.8% (inactive)
